In test [1] the test system is Wnt5a (protein binding on small-molecule microarray). The test can be described thus: small molecules binding Wnt5a protein – biophysical, small-molecule microarray, 635/667 nm fluorescence, primary screen (AID 1142).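 Also: fluorescence read at 667 nm with signal to noise per printed feature.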 The note with it: 635 nm fluorescence, higher = more signal.
The nature of test [2]: ATP-based viability of Huh7 replicon cells – cell-based, CellTiter-Glo luminescence, basal, 48 h, cytotoxicity control for HCV replication inhibitor project, primary screen (AID 1143).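 Also: Huh7 hepatoma cells carrying a hepatitis C replication reporter with no stimulus; test concentration not given here.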 Conditions: higher = more signal, called active from +8 up or from −8 down. A general note: A replicon is a self-replicating genome or part of one, used to study replication in cells.
A short description of test [3]: Pseudomonas biofilm growth suppression – PAO1 strain, BacTiter-Glo luminescence, LB-PBS, primary screen (AID 1144). The note with it: P. aeruginosa PAO1 biofilm, 12 h, higher = more signal.
Test [4] can be described thus: basal CRE-LacZ reporter activity in PC12 – cell-based, unstimulated, primary screen (AID 1145). The note with it: no forskolin, luminescence, 4.5 h, higher = more signal, called active from +8 up or from −8 down.
Test [5] can be described thus: forskolin-driven CRE-LacZ activity in PC12 – cell-based, CRE-LacZ reporter, forskolin-stimulated, primary screen (AID 1146).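 Also: PC12 cells with 6xCRE LacZ reporter stimulated by forskolin 10 µM; beta-galactosidase reporter signal reflecting CREB driven transcription.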 The note with it: luminescence, 4.5 h, higher = more signal, called active from +8 up or from −8 down.
Test [6] concerns the target Streptavidin (Streptomyces avidinii) (UniProt P22629). The test can be described thus: compounds binding control protein streptavidin – biophysical, small-molecule microarray, 635/667 nm fluorescence, artefact control for SMM compound annotation, primary screen (AID 1147).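 Also: signal reflects streptavidin binding to arrayed compounds as a control protein.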 Conditions: higher = more signal.
Test [7] is described as follows: probe aInhba binding on compound microarray – biochemical, small-molecule microarray, 635/667 nm fluorescence, primary screen (AID 1148).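 Also: score merges 667nm spot fluorescence with signal-to-noise for antibody binding to printed compounds.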 Conditions: higher = more signal.
Test [8] concerns the target Torsin-1A (Homo sapiens) (UniProt O14656). The test can be described thus: TOR1A wild-type binding on microarray – cell lysate, small-molecule microarray, lysate, 635/667 nm, primary screen (AID 1149). The note with it: COS7 hTOR1A-WT lysate, 635 nm fluorescence, higher = more signal.
Test [9] shares this target. As to the kind of experiment: torsin A mutant lysate binding on microarrays – cell lysate, small-molecule microarray, COS7 lysate, 635/667 nm fluorescence, primary screen (AID 1150).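 Also: score pools 667 nm emission and signal to noise measuring lysate protein binding.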 Conditions: COS7 hTOR1A mutant lysate, 635 nm fluorescence, higher = more signal.
Test [10] concerns Sonic hedgehog protein (Shh). As to the kind of experiment: Sonic hedgehog microarray binding compounds – biochemical, small-molecule microarray, 635/667 nm fluorescence, primary screen (AID 1151).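 Also: Shh protein binding to compounds spotted on small-molecule microarray slides; score combines spot fluorescence intensity with signal-to-noise across triplicate slides.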 The note with it: 635 nm fluorescence, higher = more signal.
A short description of test [11]: optical density shifts of acrAB sulA E. coli – strain DRC41, OD650, 48 h, E. coli filamentation inducer project, primary screen (AID 1152).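 Also: E. coli MC1000 strain DRC41 lacking acrAB efflux pump and sulA.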 Conditions: higher = more signal, called active from +8 up or from −8 down.
The nature of test [12]: probe aLefty1 binding on compound microarray – biochemical, small-molecule microarray, 635/667 nm fluorescence, primary screen (AID 1153).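 Also: score merges spot fluorescence with signal-to-noise ratio from the scanned slide images.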 Conditions: higher = more signal.
Test [13] can be described thus: plasmodial surface anion channel blockers, osmotic lysis – cell-based, P. falciparum Indochina, OD700, 1 h, primary screen (AID 1154). Conditions: P. falciparum Indochina infected RBC osmotic lysis, higher = more signal, called active from +8 up or from −8 down.
The nature of test [14]: plasmodial surface anion channel blockers, osmotic lysis – cell-based, P. falciparum Indochina, OD700, 2 h, primary screen (AID 1155).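 Also: lysis reports solute entry through the parasite surface anion channel PSAC.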 Conditions: P. falciparum Indochina infected erythrocytes, higher = more signal, called active from +8 up or from −8 down.
Test [15] can be described thus: changes in parasitized red cell lysis, either direction – P. falciparum Indochina, OD700, 3 h, PSAC antagonist project, primary screen (AID 1156). The note with it: P. falciparum-infected erythrocytes, osmotic lysis, higher = more signal, called active from +8 up or from −8 down.
Test [16] can be described thus: plasmodial surface anion channel blockers, osmotic lysis – cell-based, P. falciparum Indochina, OD700, 18 h, primary screen (AID 1157). The note with it: P. falciparum Indochina infected erythrocytes, osmotic lysis OD700, 18 h; higher = more signal, called active from +8 up or from −8 down.
Test [17] is described as follows: S6 kinase pathway phospho-S6 level changes – cell-based, A549, cytoblot, luminescence, serum-stimulated, primary screen (AID 1158).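 Also: serum-stimulated A549 lung adenocarcinoma cells; signal is phosphorylated S6 detected by cytoblot immunostaining with HRP secondary.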 The note with it: 5 h, higher = more signal.
Test [18] has as its target NADPH oxidase 2 (Homo sapiens) (UniProt P04839). The test can be described thus: compounds shifting NOX2 Amplex Red fluorescence – cell-based, HEK293-NOX2, PMA-stimulated, NOX inhibitor project, primary screen (AID 1159). Also: test concentration not given here. Conditions: 45 min, higher = more signal, called active from +8 up or from −8 down.
Test [19] concerns the target NADPH oxidase 4 (Homo sapiens) (UniProt Q9NPH5). The test can be described thus: compounds shifting NOX4 Amplex Red fluorescence – cell-based, HEK293-NOX4, tetracycline-induced, NOX inhibitor project, primary screen (AID 1160). Conditions: HEK293-NOX4, Amplex Red H2O2 fluorescence, 45 min; higher = more signal, called active from +8 up or from −8 down.
Test [20] deals with NADPH oxidase 5 (Homo sapiens) (UniProt Q96PH1). The test can be described thus: compounds shifting NOX5 Amplex Red fluorescence – cell-based, HEK293-NOX5, NOX inhibitor project, primary screen (AID 1161). Conditions: HEK293-NOX5, ionomycin, 45 min, higher = more signal.
NADPH oxidase 5 (Homo sapiens), sequence (Q96PH1 whole entry, looked up): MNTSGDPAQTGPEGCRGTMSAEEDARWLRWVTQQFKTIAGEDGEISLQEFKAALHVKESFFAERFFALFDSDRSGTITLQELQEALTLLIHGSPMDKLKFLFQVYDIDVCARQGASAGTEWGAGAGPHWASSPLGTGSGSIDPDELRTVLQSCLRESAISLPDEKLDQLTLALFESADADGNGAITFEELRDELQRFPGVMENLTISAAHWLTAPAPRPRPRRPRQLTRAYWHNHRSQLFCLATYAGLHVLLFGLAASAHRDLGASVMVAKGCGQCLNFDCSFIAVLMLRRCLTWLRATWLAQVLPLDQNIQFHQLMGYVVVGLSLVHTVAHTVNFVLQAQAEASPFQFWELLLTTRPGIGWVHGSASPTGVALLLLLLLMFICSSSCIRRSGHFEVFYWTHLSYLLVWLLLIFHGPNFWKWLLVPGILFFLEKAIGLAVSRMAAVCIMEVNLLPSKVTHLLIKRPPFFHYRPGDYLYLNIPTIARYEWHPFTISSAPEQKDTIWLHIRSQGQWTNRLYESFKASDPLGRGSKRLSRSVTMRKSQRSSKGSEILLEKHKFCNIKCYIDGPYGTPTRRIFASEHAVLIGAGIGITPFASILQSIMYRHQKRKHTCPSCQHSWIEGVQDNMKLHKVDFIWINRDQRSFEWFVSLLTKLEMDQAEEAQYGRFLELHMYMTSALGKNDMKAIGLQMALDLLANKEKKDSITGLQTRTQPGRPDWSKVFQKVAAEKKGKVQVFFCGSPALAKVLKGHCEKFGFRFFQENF

The source made the active and inactive calls. Unless noted, no rule for the calls is given here.

Here are results for 5 molecules from PubChem BioAssay.

Torsin-1A (Homo sapiens), sequence (O14656 whole entry, looked up): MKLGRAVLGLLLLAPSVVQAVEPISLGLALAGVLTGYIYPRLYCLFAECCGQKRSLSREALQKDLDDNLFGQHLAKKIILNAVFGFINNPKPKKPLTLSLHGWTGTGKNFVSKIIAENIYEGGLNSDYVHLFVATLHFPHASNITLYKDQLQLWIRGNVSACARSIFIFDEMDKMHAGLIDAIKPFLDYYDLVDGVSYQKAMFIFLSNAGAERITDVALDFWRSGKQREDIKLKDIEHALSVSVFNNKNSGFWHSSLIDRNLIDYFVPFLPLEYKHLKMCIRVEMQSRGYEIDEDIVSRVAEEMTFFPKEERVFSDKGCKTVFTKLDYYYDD
NADPH oxidase 4 (Homo sapiens), sequence (Q9NPH5 whole entry, looked up): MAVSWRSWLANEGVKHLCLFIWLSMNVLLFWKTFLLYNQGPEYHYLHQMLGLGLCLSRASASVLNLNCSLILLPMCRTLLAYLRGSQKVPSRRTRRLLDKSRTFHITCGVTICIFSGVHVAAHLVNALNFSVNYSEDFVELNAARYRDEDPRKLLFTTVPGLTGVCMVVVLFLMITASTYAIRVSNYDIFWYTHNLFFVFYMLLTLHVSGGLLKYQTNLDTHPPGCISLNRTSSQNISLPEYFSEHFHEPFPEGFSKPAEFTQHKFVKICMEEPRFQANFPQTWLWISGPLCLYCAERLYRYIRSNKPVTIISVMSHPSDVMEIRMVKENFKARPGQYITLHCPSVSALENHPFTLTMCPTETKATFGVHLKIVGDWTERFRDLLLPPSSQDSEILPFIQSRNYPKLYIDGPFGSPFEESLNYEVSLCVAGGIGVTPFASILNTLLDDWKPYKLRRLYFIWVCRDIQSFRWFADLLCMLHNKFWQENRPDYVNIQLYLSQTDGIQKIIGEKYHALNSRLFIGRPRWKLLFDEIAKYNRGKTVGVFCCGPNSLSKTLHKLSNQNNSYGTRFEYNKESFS
Streptavidin (Streptomyces avidinii), sequence (P22629 whole entry, looked up): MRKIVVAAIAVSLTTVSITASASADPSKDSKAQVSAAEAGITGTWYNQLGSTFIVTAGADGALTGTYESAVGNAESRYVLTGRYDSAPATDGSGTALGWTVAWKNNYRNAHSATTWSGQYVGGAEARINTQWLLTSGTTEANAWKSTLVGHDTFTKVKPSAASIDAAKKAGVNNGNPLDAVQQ
NADPH oxidase 2 (Homo sapiens), sequence (P04839 whole entry, looked up): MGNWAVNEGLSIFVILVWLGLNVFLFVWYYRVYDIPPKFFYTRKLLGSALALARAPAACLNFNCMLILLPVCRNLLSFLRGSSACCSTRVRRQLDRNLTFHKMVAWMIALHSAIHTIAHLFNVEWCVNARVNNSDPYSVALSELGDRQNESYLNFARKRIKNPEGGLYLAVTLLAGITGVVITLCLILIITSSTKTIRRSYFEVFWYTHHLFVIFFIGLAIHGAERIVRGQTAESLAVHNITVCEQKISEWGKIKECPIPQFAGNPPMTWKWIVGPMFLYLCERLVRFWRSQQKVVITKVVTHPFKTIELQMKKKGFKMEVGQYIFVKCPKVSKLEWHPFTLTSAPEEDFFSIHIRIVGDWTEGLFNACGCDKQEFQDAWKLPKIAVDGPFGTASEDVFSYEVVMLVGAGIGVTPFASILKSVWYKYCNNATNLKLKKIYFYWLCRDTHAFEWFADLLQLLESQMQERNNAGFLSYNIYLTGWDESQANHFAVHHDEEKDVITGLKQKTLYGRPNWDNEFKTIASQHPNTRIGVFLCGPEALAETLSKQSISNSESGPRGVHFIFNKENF

Take `CCOC(=O)[C@H](Cc1ccccc1)NC(=O)CCC1CC(OC(=O)NCCc2ccc(F)cc2)CC2(CCCC(COC(=O)NCCC(C)C)O2)O1` (stereo not given in full): the composite z-score in test [1] is 0.446; in [6] it was 0.496; in test [7], -0.183; with Torsin-1A (Homo sapiens) [8], 0.0817; with Torsin-1A (Homo sapiens) [9], 0.34; in [10], 1.68. The composite z-score in test [12] stood at 0.145. In addition, the z-score is 0.0118 (inactive) in [2]; -0.275 (inactive) in [3]; 1.09 (inactive) in test [4]; 0.956 (inactive) in test [5]; -0.15 (inactive) in test [11]; -1.5 (inactive) in test [13]. Moreover, the z-score in test [14] was -0.302 (inactive); in test [15], 0.005 (inactive); in [16], 0.0777 (inactive); in test [17] it was 0.429; in test [18], -0.0979 (inactive); in [19], 0.397 (inactive). Besides, in test [20], the z-score came out at 0.7.

For `CO[C@@H]1COC(=O)[C@@H]2CCCN2C(=O)[C@@H](C)COC(=O)CCC[C@H]1C`, the composite z-score in [1] is -0.0105; in test [6] it was 1.21; in [7], -0.153; with Torsin-1A (Homo sapiens) [8] it was 1.21; with Torsin-1A (Homo sapiens) [9], 0.241; in test [10] it was 1.18. The molecule further returned a composite z-score in test [12] of -0.241. Besides, the z-score is -0.848 (inactive) in test [2]; -0.506 (inactive) in [3]; 0.355 (inactive) in test [4]; -0.269 (inactive) in test [5]; -0.476 (inactive) in test [11]; -0.238 (inactive) in [13]. Further, the z-score in test [14] was -1.48 (inactive); in test [15], -0.0716 (inactive); in test [16], -2.21 (inactive); in test [17], 2.43; in test [18], -0.634 (inactive); in [19], 0.0989 (inactive). The z-score in test [20] amounted to 0.43.

`COC(OC)[C@@H](C)[C@H](OC)[C@@H](C)[C@H](OC)c1ccccc1`: the composite z-score was 0.3 in [1]; -0.211 in [6]; -0.321 in [7]; 0.237 with Torsin-1A (Homo sapiens) [8]; -0.252 in the test with Torsin-1A (Homo sapiens) [9]; 0.155 in test [10]. For the same molecule, the composite z-score in test [12] is -0.235. Besides, the z-score in test [2] was -0.609 (inactive); in test [3], -1.32 (inactive); in test [4], 1.46 (inactive); in test [5], 0.0401 (inactive); in test [11] it was 0.215 (inactive); in [13], -0.271 (inactive). The z-score in [14] was -0.947 (inactive); in test [15], -0.75 (inactive); in test [16] it was -1.06 (inactive); in test [17] it was 1.67; in test [18] it was 0.491 (inactive); in test [19] it was 0.153 (inactive). In addition, the z-score in test [20] came to 0.577.

In the case of `CC1(C)O[C@H]2O[C@H]([C@H](O)CON=C3[C@H]4CCn5c(=O)n(-c6ccccc6)c(=O)n5[C@H]4[C@H](O)[C@@H]4O[C@H]34)[C@H](O)[C@H]2O1`, the composite z-score is 0.0179 in [1]; 0.0676 in [6]; -0.154 in test [7]; 0.43 with Torsin-1A (Homo sapiens) [8]; -0.0174 with Torsin-1A (Homo sapiens) [9]; -0.217 in test [10]. In test [12], this molecule registered a composite z-score of -0.0375. Further, the z-score in test [2] is -0.279 (inactive); in test [3] it was -0.295 (inactive); in test [4], 0.494 (inactive); in test [5], 0.771 (inactive); in [11], -0.169 (inactive); in test [13] it was 0.246 (inactive). The z-score in [14] is 0.282 (inactive); in test [15] it was 0.267 (inactive); in test [16], 0.343 (inactive); in [17], -0.693; in [18], 0.197 (inactive); in test [19] it was 0.0828 (inactive). The z-score in test [20] is -0.47.

On to `C[C@@H]1CC[C@H]2C(=O)N3[C@@H](CC[C@@H](C)[C@@H]3c3ccc(Br)cc3)C(=O)N2[C@H]1c1ccc(Br)cc1`, for which the composite z-score in test [1] was 0.113; in test [6], 0.146; in [7], -0.0719; in the test with Torsin-1A (Homo sapiens) [8], 1.05; with Torsin-1A (Homo sapiens) [9] it was 0.626; in [10] it was 0.233. Also, the composite z-score in [12] is -0.0099. Moreover, the z-score was -1.1 (inactive) in [2]; 1.21 (inactive) in [3]; 0.198 (inactive) in [4]; 0.929 (inactive) in test [5]; -1.09 (inactive) in [11]; 4.4 (inactive) in test [13]. The z-score in [14] was 1.07 (inactive); in test [15], 0.121 (inactive); in test [16] it was 0.689 (inactive); in [17], 0.448; in test [18] it was 1.79 (inactive); in test [19], -1.8 (inactive). Moreover, in [20], the z-score was determined as 0.819.
